Source: PubChem (Emory University Molecular Libraries Screening Center)
14-3-3 PPI: alters human 14-3-3 gamma binding to Raf peptide | P61981 | FP, 14-3-3gamma / TMR-pS259-Raf peptide binding | inhibition, % at 40 µM | 160,000 tested, 0.19% active; in the data active means inhibition above about 30%;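 further: 0% = protein plus tracer without compound and 100% = blank with tracer alone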
Target sequence (P61981 whole entry, looked up): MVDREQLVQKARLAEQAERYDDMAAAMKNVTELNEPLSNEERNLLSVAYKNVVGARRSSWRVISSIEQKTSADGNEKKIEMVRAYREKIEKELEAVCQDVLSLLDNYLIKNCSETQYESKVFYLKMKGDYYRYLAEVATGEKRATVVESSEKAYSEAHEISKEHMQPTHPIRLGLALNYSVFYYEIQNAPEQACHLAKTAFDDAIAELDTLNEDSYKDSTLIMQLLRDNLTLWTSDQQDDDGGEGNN
Starred values were filed as active, the others as inactive; ! = repeats disagree. The sample as a whole holds a higher share of hits than the screen did.

SMILES	14-3-3 PPI
COC(=O)c1ccc(NC(=O)Cc2ccc(OC)cc2)cc1	-7
COc1ccc(C2N(C(=O)CN3CCCC3)CCN2S(=O)(=O)c2ccccc2)cc1 (stereo unspecified)	1
CC(=O)N1c2ccc(S(=O)(=O)CCC(=O)NCc3ccccc3)cc2CC1C (stereo unspecified)	20
COC(=O)c1c(NC(=O)c2ccc(Cl)cc2)sc(C)c1C	-10
c1ccc(COCCOCCN2CCOCCOCCOCCOCCOCC2)cc1	119*
COC(=O)C1=C(C)N(C)C(C)=C(C(=O)OC)C1c1ccsc1	3
COc1cc(OC)c(C=Nc2cc([N+](=O)[O-])ccc2C)cc1Br	-5
C1COCCOCCN(CCOCCOCCN2CCOCCOCCOCCOCC2)CCOCCO1	1
O=c1[nH]cc(NCCO)c(=O)[nH]1	31*
CCOC(=O)C1=C(C)N(c2ccc(N(C)C)cc2)C(C)=C(C(=O)OCC)C1c1ccccc1Br	-9
CCSc1nnc2c(n1)OC(c1ccc(OC3CCCC3)cc1)Nc1ccccc1-2 (stereo unspecified)	26
CCOC(=O)c1ccc(NC2=CC(=NS(=O)(=O)c3ccc(OC)cc3)c3ccccc3C2=O)cc1	82*
CCSc1nnc2c(n1)OC(c1ccccc1F)Nc1ccccc1-2 (stereo unspecified)	3
Fc1cccc(C2C=C(c3ccc(Cl)cc3)Nc3nnnn32)c1 (stereo unspecified)	-1
O=C(Nn1cnnc1)C(Sc1ccccc1)c1ccccc1 (stereo unspecified)	1
COC(=O)Cn1cc(C(=O)C2CC2)c2ccccc21	50*
CC12COc3ccccc3C1c1sc(=O)[nH]c1SC2 (stereo unspecified)	108*
CC1=C(C(=O)OCCOc2ccccc2)C(c2ccccc2)C2=C(CCCC2=O)N1 (stereo unspecified)	-2
CC(=O)c1c2c3c(cccc3n(C)c1=O)C(=O)c1ccccc1-2	32*
CC1CCc2c(sc(NC(=O)c3cccc(S(=O)(=O)Nc4ccccc4Cl)c3)c2C#N)C1 (stereo unspecified)	-7
CCOC(=O)Cc1nc2ccc([N+](=O)[O-])cc2o1	-10
CCN(CC)CCCNC(=O)Cn1c(=O)[nH]c2ccccc2c1=O	-7
NS(=O)(=O)c1ccc(NC(=O)Nc2cccc(Cl)c2)cc1	-1
CCOc1cc(C2C3=C(CCCC3=O)N(CC)C3=C2C(=O)CCC3)ccc1O	5
Fc1ccccc1C1C=C(c2cccnc2)Nc2nc3ccccc3n21 (stereo unspecified)	47*
SMILES	14-3-3 PPI
S=C(c1cn(CCOc2ccc(Cl)cc2)c2ccccc12)N1CCOCC1	-10
CCOc1ccc2noc3c2c1C(=O)c1ccccc1-3	4
O=[N+]([O-])c1ccc(S(=O)(=O)NCCCO)cc1	-8
Cn1c(CNc2ccc([N+](=O)[O-])cc2)c(C#N)c2ccccc21	1
COc1ccc(Nc2c3c4c(c(Br)ccc4n(C)c2=O)C(=O)c2ccccc2-3)cc1	-39
CCCCCn1c(N)c(C#N)c2nc3ccccc3nc21	-7
Cc1cccc(C)c1N(C)S(=O)(=O)c1ccc2[nH]cc(C(=O)NCc3ccccn3)c(=O)c2c1	44*
CC1=NN(C(=O)c2ccc(Cl)cc2)C(O)(c2cccc([N+](=O)[O-])c2)C1 (stereo unspecified)	-4
CCOc1ccccc1-n1cnc2cc(C(=O)NCc3ccco3)ccc21	-14
CSc1nnc2c(n1)OC(C1CC=C(C)CC1)Nc1ccccc1-2 (stereo unspecified)	37*!
CCCSc1nnc2c(n1)OC(c1cc(OC)c(O)c(OC)c1)Nc1ccccc1-2 (stereo unspecified)	-9
Cc1nc2cc(C(=O)O)ccc2s1	-7
CCOC(=O)c1sc(NC(=O)c2ccc([N+](=O)[O-])cc2)nc1-c1ccccc1	-2
CCCCNc1ncc(C(C)=O)c2ccccc12	0
CCSc1nnc2c(n1)OC(c1ccccc1Cl)Nc1ccccc1-2 (stereo unspecified)	98*
CCCCN(C)C(=O)C1(S(=O)(=O)c2ccc(Cl)cc2)CC1	-5
O=C1c2ccccc2C(=O)c2c(I)cccc21	3
COC(=O)Cn1nc2c3c(cccc31)C(=O)c1ccccc1-2	-11
CCN(CC)S(=O)(=O)c1ccc2[nH]c3nc(SCc4ccccc4C)nnc3c2c1	-4
CCOc1ccc(-n2nc3ccc(NC(=O)c4ccc(C(C)(C)C)cc4)cc3n2)cc1	-22
Cc1ccn2c(NC(=O)c3cccc(C(F)(F)F)c3)c(-c3ccccc3)nc2c1	3
Cc1ccc(-n2c(=O)[nH]cc(C(=O)Nc3ccc4c(c3)OCCO4)c2=O)cc1	-2
CCc1ccc(C2Nc3ccccc3-c3nnc(SC)nc3O2)cc1 (stereo unspecified)	149*
Cc1cc(C)cc(-n2c(=O)c3ccccc3n(Cc3ccc(F)cc3)c2=O)c1	1
O=C(O)CCCNc1cc(N2CCN(c3cccc(C(F)(F)F)c3)CC2)c2noc3c2c1C(=O)c1ccccc1-3	-123
SMILES	14-3-3 PPI
CCN(CC)c1ccc(-c2cc(C#N)on2)cc1	41*
CCN(CCCNC(=O)c1n[nH]c(=O)c2ccccc12)Cc1ccccc1	-1
CCOc1cc(C2Nc3ccccc3-c3nnc(SC)nc3O2)cc(Br)c1OCC (stereo unspecified)	-106
CCCSc1nnc2c(n1)OC(c1ccccc1Cl)Nc1ccccc1-2 (stereo unspecified)	33*
O=C1CC(C(=O)NC2CCCCC2)(c2cccc(Br)c2)N1CC1COc2ccccc2O1 (stereo unspecified)	-9
CCCSc1nnc2c(n1)OC(c1ccco1)Nc1ccccc1-2 (stereo unspecified)	-10
Cc1ccc(C=Nc2sc3c(c2C#N)CCC3)cc1	-31
O=C(O)CCCNc1cc(N2CCC3(CC2)OCCO3)c2noc3c2c1C(=O)c1ccccc1-3	-52
O=C(NCCc1ccccc1)c1cccn2c(=O)c3cc(Cl)ccc3nc12	-8
COc1ccc(-c2cc3nc(-c4cccs4)cc(C(F)(F)F)n3n2)cc1	1
COCCNc1ncnc2ccc(Br)cc12	8
COC(=O)C1=C(C)NC(C)=C(C(=O)OC)C1c1ccc(-c2ccc(Cl)cc2)o1	-21
Cc1ccccc1N(C)S(=O)(=O)c1ccc2[nH]cc(C(=O)NCC3CCCO3)c(=O)c2c1 (stereo unspecified)	-6
Cc1ccc2cc3cc(C(=O)N4CCN(c5ccc([N+](=O)[O-])cc5)CC4)oc3nc2c1	-13
CCc1ccc2[nH]cc(C(=O)c3cccc(OC)c3)c(=O)c2c1	-7
COc1cc(C2C3=C(CC(C)(C)CC3=O)OC3=C2C(=O)CC(C)(C)C3)ccc1OCC(=O)Nc1ccc2c(c1)OCO2	-42
CCCCNc1ncc2cc3ccccc3nc2c1C#N	90*
CC(C)N=c1cc2n(-c3ccc(Cl)cc3)c3ccccc3nc-2cc1Nc1ccc(Cl)cc1	97*
CCC(=O)N1c2ccc(S(=O)(=O)NCCN3CCC(C)CC3)cc2CC1C (stereo unspecified)	-9
CNC(=O)C(Sc1ccccc1)c1ccccc1 (stereo unspecified)	125*
Cc1nc2nc(-c3ccccc3)[nH]n2c(=O)c1Cc1ccccc1	-15
O=C(Nc1ccc(-n2nncc2-c2ccc(Br)cc2)cc1)c1cc2ccccc2oc1=O	-14
COC(=O)C1=C(C)N(C)C(C)=C(C(=O)OC)C1c1ccc(C(F)(F)F)cc1	-6
O=C(O)C1Sc2[nH]c(=O)sc2C2c3ccccc3OC(=O)C12 (stereo unspecified)	-34
CCCCN(C)C(=O)c1c[nH]c2ccc(S(=O)(=O)N(C)c3ccccc3CC)cc2c1=O	-7
c1ccc(-c2cn3ccc4ccccc4c3n2)cc1	-11
CCOc1ccc(NC(=O)CSc2nc3ccccc3n2S(C)(=O)=O)cc1	-16
